Laboratory results from PubChem BioAssay AID2061310 (National Center for Advancing Translational Sciences (NCATS), 2025).
Records with an inconclusive call do not appear. Values without a mark were called inactive. Active and inactive are the calls of the source. Calls come from the whole dose curve; as a rule, active = well fitted curve in the direction sought with a large enough effect; inconclusive = small, poorly fitted or top-dose-only effect, or another doubt; inactive = no such curve, though single readings can be large or run the other way.

target: Retinal dehydrogenase 2 (Homo sapiens) (UniProt O94788); experiment: qHTS for Inhibitors of the Aldehyde Dehydrogenase Family (ALDH1A2) Validation screens; settings: fluorescence read-out; Potency: ALDH1A2 inhibition qHTS validation; series mostly up to 49.8 µM; activity, negative = inhibition: at the top concentration

Row | Compound | activity, negative = inhibition | Potency
1 | O=C(OC1C[C@@H]2CC3C[C@H](C1)N2CC3=O)c1c[nH]c2ccccc12 (some centres undefined) | 17.5% | –
2 | N/C(=N\OC(=O)c1ccccc1)c1ccccn1 | 15.7% | –
3 | CCOc1ccc(-c2cc(C(=O)N3CCN(c4ccccn4)CC3)c3ccccc3n2)cc1 | -9.2% | –
4 | CCCN(CCC)C(=O)Cn1c(=O)n(-c2ccc(C)cc2)c(=O)c2ccc(C(=O)NCc3ccccc3Cl)cc21 | -1.51% | –
5 | CCOC(=O)CSc1nc2c(sc3ccccc32)c(=O)n1CCCN1CCCC1 | 0.849% [at 44.5 µM] | –
6 | CC(C)N(CCC(=O)c1ccc2ccccc2c1)Cc1ccccc1 | – | 5.62 µM (active)
7 | CCOC(=O)CNS(=O)(=O)c1cc(-c2nnc(Nc3cccc(O)c3)c3ccccc23)ccc1C | -1.24% | –
8 | Cc1ccc(C(=O)Nc2cccc(C(=O)O)c2)cc1 | -31.7% | –
9 | CC(C)(C)c1ccc(S(=O)(=O)/C=C/C#N)cc1 | – | 2.82 µM (active)
